Screens (PubChem BioAssay)
IMPase Li cell = cell-permeable IMPase inhibitors with lithium potentiation; 210,000 tested, 0.35% active; Potency, µM (doses to about 59.4 µM), actives largely listed as inhibitors; CHO-M1 cells, IP1 TR-FRET (IP-One), carbachol + lithium; active means well fitted inhibition curve with a large enough effect; inconclusive means small, poorly fitted or top-dose-only effect; inactive means no such curve, though single readings can be large or run the other way;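 further: IP1 builds up when IMPase is blocked and the TR-FRET signal falls; nearly all actives have a fitted effect of over 50% in size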
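CHO-M1, 2000 cells/well, 16–30 h culture; cpd + low Li+, 30 min 37C; lysis with d2-IP1/Eu-anti-IP1 Ab, 10 min RT; TR-FRET 665/620 ratio and 620 channel; AC50 via Hill.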
HPGD inh = inhibitors of human 15-hydroxyprostaglandin dehydrogenase (HPGD); P15428; purified HPGD, NADH fluorescence kinetic, PGE2 substrate; Potency, µM, actives largely listed as inhibitors; 150,000 tested, 4.3% active
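NADH formation kinetics: reaction with 30 uM PGE2 and 1 mM NAD+ (final), 20 nM enzyme, Tris-HCl pH 8 with Tween 20, after 15 min compound preincubation at room temperature. Fluorescence change, last versus first of five reads.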
ALDH1A1 inh = ALDH1A1 (human) enzyme inhibition. P00352. 220,000 tested, 7.3% active. Potency, µM (top dose mostly 75.3 µM), hits mostly inhibitors. Purified ALDH1A1, NADH fluorescence, propionaldehyde substrate. AID 1030
Target sequence (P00352 whole entry, looked up): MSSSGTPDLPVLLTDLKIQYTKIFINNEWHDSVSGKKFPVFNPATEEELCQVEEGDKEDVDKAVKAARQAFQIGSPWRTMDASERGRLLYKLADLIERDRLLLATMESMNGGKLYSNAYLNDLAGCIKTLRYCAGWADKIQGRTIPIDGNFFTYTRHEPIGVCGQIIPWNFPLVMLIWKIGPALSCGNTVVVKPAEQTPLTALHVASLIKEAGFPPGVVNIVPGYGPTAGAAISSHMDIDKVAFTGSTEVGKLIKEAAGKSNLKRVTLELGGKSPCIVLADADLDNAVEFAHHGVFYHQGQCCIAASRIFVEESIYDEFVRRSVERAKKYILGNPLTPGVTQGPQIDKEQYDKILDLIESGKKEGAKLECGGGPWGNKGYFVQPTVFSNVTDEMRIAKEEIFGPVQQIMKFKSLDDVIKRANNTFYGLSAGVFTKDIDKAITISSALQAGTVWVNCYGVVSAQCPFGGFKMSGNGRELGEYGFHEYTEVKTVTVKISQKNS
PNC inhibitor = blocks assembly of the perinucleolar compartment. PC3M PTB-GFP, PNC prevalence imaging, 16 h; active compounds read low. activity change (PNC), negative = inhibition, % at 10 µM. 140,000 tested, 3.1% active. AID 2417;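 active means readout at or below -70, meaning at least 70% loss of cells showing the perinucleolar compartment, a nuclear body marking cancer cells; inconclusive means readout between -30 and a set limit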
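Compounds are pinned in duplicate onto adhered PC3M cells stably expressing GFP-tagged PTB and incubated 16 h at 37 C. Cells are then fixed, nuclei stained with Hoechst, and PNC-positive cells counted.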
IMPase inh = IMPase inhibition in cells; P97697; 120,000 tested, under 10 active; CHO-M1 cells, IP1 accumulation, HTRF TR-FRET ratio; AID 901; inhibition (IP1 accumulation), % at 46.1 µM; active means well fitted curve in the direction sought with a large enough effect in the signal ratio, not every such curve was filed as active; inconclusive means small, poorly fitted or top-dose-only effect, or a change in a side signal; inactive means no such curve, though single readings can be large or run the other way; the % refers to the signal ratio;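 further: cells stimulated with carbachol in lithium chloride buffer; higher means more IMPase inhibition seen as more IP1 and lower FRET ratio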
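In this qHTS, compounds (final up to 46 uM) act on CHO-M1 cells that are then activated through the M1 receptor with carbachol, in pH 7.4 buffer containing 50 mM LiCl, for 30 min. IP1 accumulation is quantified by the IP-One immunoassay.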
A number is an active result; . = inactive; ? = inconclusive; / = not tested or not shown; ! = not confirmed by another sample; [ ] = another dose, or the depositor's remark. Most compounds without a hit are left out; they make up all but 11% or so of the library. Unless noted, the call rests on the fitted dose curve; in most records, active means well fitted inhibition curve with a large enough effect (not every such curve was filed as active); inconclusive means small, poorly fitted or top-dose-only effect, or another doubt; inactive means no such curve, though single readings can be large or run the other way.

SMILES	IMPase Li cell	HPGD inh	ALDH1A1 inh	PNC inhibitor	IMPase inh
CN(C)c1ccc(O)c2c1C[C@@H]1C[C@H]3C(N(C)C)C(=O)C(C(N)=O)=C(O)[C@@]3(O)C(=O)C1=C2O (some centres not stated)	/	28µM	.	/	/
COc1cc(CCN2C(=O)N[C@@H](c3ccccc3)C(C(C)=O)=C2C)cc(OC)c1OC	.	.	.	/	/
CCCC[C@@H]1C[C@H]1C(NS(=O)(=O)c1cccc2cccnc12)c1ccc(-c2ccccc2)cc1 (some centres not stated)	.	.	.	/	/
Cc1cc(=O)n(CC(=O)Nc2cc(Cl)ccc2C)c(C(C)C)n1	.	/	.	/	/
O=C(Cc1cccs1)NCc1ccccc1	.	20µM	.	.	.
COC(=O)C1=C(C)N(CCc2ccccc2)C(=O)C1(NS(=O)(=O)c1ccc(NC(C)=O)cc1)C(F)(F)F (configuration not stated)	.	.	20µM	.	.
NNc1nnc(-c2ccccc2)c(-c2ccccc2)n1	.	.	13µM	?	.
CSCC(=O)NS(=O)(=O)c1ccc(C)cc1	.	.	.	.	/
Cc1ccc(C)c(N2CCN(C(=O)c3ccccc3Br)CC2)c1	.	.	.	-80.1	.
Cc1cc(=O)n2c(C(=O)Nc3ccc(C)c(C)c3)c(C(=O)Nc3ccccc3)sc2n1	.	/	?	/	/
CCOc1cc2[nH]c(=O)n(CCCCC(=O)N3CCCCCC3)c(=O)c2cc1OCC	.	?	?	-100.0	.
O=[N+]([O-])c1ccc(OC/C=C2\Oc3ccc([N+](=O)[O-])cc3C2N2CCOCC2)cc1 (configuration not stated)	.	.	25µM	?	.[1.84 µM]
S=C(Nc1ccc(N2CCOCC2)cc1)Nc1ccc2snnc2c1	.	/	25µM	/	/
CCN1CCCC1Cn1c(-c2ccccc2)nc2c(N3CCOCC3)nc(C)nc21 (configuration not stated)	.	?	?	/	/
O=C(CN1CCN(C2CCCCC2)CC1)Nc1cccc2ccccc12	.	/	?	/	/
Cc1cccc(OCC(=O)NN2C(=O)C3C4C=CC(O4)C3C2=O)c1 (configuration not stated)	.	/	3.16µM	/	/
CC1C/C(=N\NC(=O)c2ccc(NS(=O)(=O)c3ccc(Br)cc3)cc2)CC(C)(C)C1 (configuration not stated)	.	.	3.5µM	?	/
CCNc1ncc2nc(-c3ccc(OC)cc3)c(=O)n(CCC#N)c2n1	.	/	?	/	/
CCCCCCn1c(NCC)nc2c1c(=O)[nH]c(=O)n2C	.	.	.	-93	.
CCOc1ccc(/C(O)=C2/C(=O)C(=O)N(CCOCCO)C2c2ccccn2)cc1 (configuration not stated)	8.9µM	.	.	.	?
Nc1ccccc1Nc1cc(-c2ccccc2)nn1-c1cccc(Cl)c1	.	.	.	.	.
CC(C)CCn1c(SCc2ccc(Cl)cc2)nc2c1c(=O)[nH]c(=O)n2C	.	25µM	11µM	.	.
O=C(NC(Cc1c[nH]c2ccccc12)C(=O)Nc1ccc(OC(F)(F)F)cc1)c1cccs1 (configuration not stated)	.	.	.	-113	/
Cc1ccc(-c2cc(C(=O)N/N=C/C=C/c3ccccc3)n[nH]2)s1	.	32µM	?	.	/
CS(=O)(=O)N1CCC2(CCCN(c3ccncc3)C2)CC1	.	.	.	/	/
SMILES	IMPase Li cell	HPGD inh	ALDH1A1 inh	PNC inhibitor	IMPase inh
O=C(c1ccco1)c1cn[nH]c1-c1ccc(Cl)cc1O	.	.	.	.	.
O=c1c2nnn(Cc3ccccc3)c2ncn1C/C=C/c1ccccc1	.	14µM	.	.	.
Cc1cc(C)nc(SCc2cc(=O)c(OC(=O)c3ccc(Cl)c([N+](=O)[O-])c3)co2)n1	.	11µM	.	.	.
CCN(CC)c1ccc(/C=C/C(=O)c2ccc(Br)cc2)cc1	.	.	?	?	.
O=C(c1csc2c1CCCC2)N1CCCCC1	.	1.6µM	.	.	.
CN(C)N1C(=O)CC(N2CCCC2)C1=O (configuration not stated)	.	/	22.4µM	/	/
CC1=NNC(=O)/C1=C\c1cn(-c2ccccc2)nc1-c1cccs1	.	16µM	?	.	/
COc1cccc(Cn2c(=O)c(-c3ccc(Cl)cc3)nc3cnc(OC)nc32)c1	.	/	?	/	/
CCOc1ccc(/C=C/C(=O)Nc2ccc(OC)cc2[N+](=O)[O-])cc1	.	.	.	.	.
O=c1c2ccccc2nc(SCc2ccc([N+](=O)[O-])cc2)n1-c1ccccc1	.	.	.	.	.
CCOC(=O)C(NC(=O)c1ccc(OC)cc1)(N1CCCC1=O)C(F)(F)F (configuration not stated)	.	.	.	.	/
COc1cc2c(cc1OC)C1=C(C#N)CCC(=O)N1CC2	.	?	.	-100	.
O=C(CSc1n[nH]c(-c2cccs2)n1)NCc1cccs1	.	18µM	.	.	?
CC(=O)Nc1cc(CN2CCCCC2)c(O)c2ncccc12	.	.	.[13.5 µM]	/	/
CCOC(=O)C1CCN(C(=O)Nc2ccc3c(c2)nc(C)n3C)CC1	.	.	.	.	.
Cc1noc2ncnc(N3CCCCC3)c12	.	/	32µM	/	/
CCOC(=O)C1C(=O)C=C(c2ccc(C)cc2)CC1c1cccc([N+](=O)[O-])c1 (configuration not stated)	/	/	2.5µM	.	.
Cn1c(C(=O)N2CCCC(C(=O)NCc3ccc4c(c3)OCO4)C2)cc2sccc21 (configuration not stated)	.	.	3.5µM	.	.
Cc1cccc(C)c1NC(=O)COc1ccc2c(C)c(Cc3ccccc3)c(=O)oc2c1C	.	.	?	?	/
Cc1ccc(C)c(S(=O)(=O)N/N=C/c2cccnc2)c1	.	.	8.9µM	.	/
CCOc1ccccc1NC(=O)CCN1CCN(S(=O)(=O)c2ccc(Br)cc2)CC1	.	.	.	-107	.
CC1CCCCC1NC(=O)CSc1nnc(-c2ccccc2)n1N (configuration not stated)	/	/	?	-122	.
CN(Cc1ccco1)c1ncncc1-c1ccccc1C(F)(F)F	.	/	.	/	/
O=C(Nc1ccccc1)c1ccc(-c2ccccc2Cl)o1	.	.	.	-92	/
CC1(C(=O)NC2CCCC2)CCC(=O)N1Cc1ccccc1Cl (configuration not stated)	.	.	.	-88	.
SMILES	IMPase Li cell	HPGD inh	ALDH1A1 inh	PNC inhibitor	IMPase inh
O=C(NCc1cccs1)c1cc(-c2ccccc2)nc2ccccc12	.	.	.	?	.
COc1ccc(-c2cnc(-c3cccnc3)o2)cc1	.	?	?	/	/
O=[N+]([O-])c1ccccc1S(=O)(=O)NCCc1ccncc1	.	/	18µM	/	/
CC(=O)OCCNc1cc(N2CCN(C)CC2)c2noc3c2c1C(=O)c1ccccc1-3	.	.	.	-92.6	.
N#Cc1ccc(CN2CCC3(CC2)CCN(C(=O)c2cccc(F)c2)CC3)cc1	.	.	.	/	/
CC(/C=N/NC(=O)CSc1n[nH]c(=O)[nH]c1=O)=C\c1ccccc1	/	/	.	/	/
O=C(CN1C(=O)C2C3C=CC(C4CC34)C2C1=O)OCC(=O)c1ccccc1 (configuration not stated)	.	?	.	.	/
Cc1ccc(NC(=O)CSc2nnc(Cc3ccccc3)o2)c(C)c1	.	/	.	/	/
Cc1ccc(C(=O)NCc2ccc(Cl)cc2)o1	.	14µM	.	.	.
COc1ccc2nc(NC(=O)C3CCCN3S(=O)(=O)c3ccc(C)cc3)sc2c1 (configuration not stated)	.	.	.	?	.
Cc1ccc(C(CC(=O)c2ccco2)SCCO)cc1 (configuration not stated)	.	.	.	.	.
CC1(C)CC(=O)C=C(Nc2cc(-c3ccccc3)[nH]n2)C1	.	.	4.47µM	.	.
O=c1[nH]c(SCc2ccccc2F)nc2ccccc12	.	/	?	/	/
CN1CCc2cccc3c2[C@@H]1Cc1ccc(O)c(O)c1-3	.	8.9µM!	25µM	.	?
